Source: PMC7862700, “An all-to-all approach to the identification of sequence-specific readers for epigenetic DNA modifications on cytosine”

Key:
Test in all cases: DAPPL (digital affinity profiling via proximity ligation, sequencing); 10 mM Tris-HCl pH 7.5, 50 mM NaCl, 1 mM DTT, 4% glycerol, room temperature, 30 min; GST-TFs on glutathione beads, 16-mer random dsDNA library, 0.1% formaldehyde crosslink after washing; high values mean tight binding
FLI1 = biological target: T1, FLI1 (Homo sapiens, UniProt Q01543 1-452); conditions: protein: recombinant; tags: N-terminal GST; dsDNA, one strand shown
T1 sequence: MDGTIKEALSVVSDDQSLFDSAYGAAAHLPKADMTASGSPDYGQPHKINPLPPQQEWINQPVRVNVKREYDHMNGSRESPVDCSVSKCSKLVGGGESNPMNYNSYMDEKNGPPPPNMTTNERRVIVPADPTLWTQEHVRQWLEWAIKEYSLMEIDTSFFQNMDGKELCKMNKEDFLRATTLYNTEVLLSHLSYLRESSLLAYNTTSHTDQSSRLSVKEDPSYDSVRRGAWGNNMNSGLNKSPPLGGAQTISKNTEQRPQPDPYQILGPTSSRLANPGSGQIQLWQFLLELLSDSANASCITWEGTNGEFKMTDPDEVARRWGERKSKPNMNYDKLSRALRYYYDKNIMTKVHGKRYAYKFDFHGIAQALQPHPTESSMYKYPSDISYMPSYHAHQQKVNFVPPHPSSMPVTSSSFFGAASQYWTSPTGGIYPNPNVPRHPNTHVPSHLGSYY
In short: (§1)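 The binding signal reported is, for every hexamer, its read frequency for a factor over its read frequency for the tag-only sample. Reads came from pools of yeast-expressed, GST-fused human transcription factors on glutathione beads, barcoded with DNA and mixed with that sample, which were incubated with 200 nmole of a random double-stranded 16-mer DNA library in Tris/NaCl/DTT/glycerol buffer at room temperature for 30 min. After washing, the pools were crosslinked with 0.1% formaldehyde, proximity-ligated with BsaI/T4 ligase for 1 h at 37 °C, PCR-amplified and sequenced on an Illumina NextSeq500.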

ELK1 = biological target: T2, ELK1 (Homo sapiens, UniProt P19419 1-428); conditions: protein: recombinant; tags: N-terminal GST; dsDNA, one strand shown
T2 sequence: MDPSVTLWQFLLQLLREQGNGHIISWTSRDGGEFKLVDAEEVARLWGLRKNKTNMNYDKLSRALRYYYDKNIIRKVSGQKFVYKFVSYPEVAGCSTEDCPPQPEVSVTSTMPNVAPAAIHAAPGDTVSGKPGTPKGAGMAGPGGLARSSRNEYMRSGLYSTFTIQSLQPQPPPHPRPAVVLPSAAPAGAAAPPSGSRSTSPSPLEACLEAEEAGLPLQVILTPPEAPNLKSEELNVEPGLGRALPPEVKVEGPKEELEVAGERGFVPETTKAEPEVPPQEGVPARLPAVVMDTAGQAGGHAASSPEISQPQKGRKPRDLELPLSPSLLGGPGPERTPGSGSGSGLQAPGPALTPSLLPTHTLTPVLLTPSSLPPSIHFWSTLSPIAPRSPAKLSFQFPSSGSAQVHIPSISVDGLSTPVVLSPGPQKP
In short: as §1

GABPA = biological target: T3, GABPA (Homo sapiens, UniProt Q06546 1-454); conditions: protein: recombinant; tags: N-terminal GST; dsDNA, one strand shown
T3 sequence: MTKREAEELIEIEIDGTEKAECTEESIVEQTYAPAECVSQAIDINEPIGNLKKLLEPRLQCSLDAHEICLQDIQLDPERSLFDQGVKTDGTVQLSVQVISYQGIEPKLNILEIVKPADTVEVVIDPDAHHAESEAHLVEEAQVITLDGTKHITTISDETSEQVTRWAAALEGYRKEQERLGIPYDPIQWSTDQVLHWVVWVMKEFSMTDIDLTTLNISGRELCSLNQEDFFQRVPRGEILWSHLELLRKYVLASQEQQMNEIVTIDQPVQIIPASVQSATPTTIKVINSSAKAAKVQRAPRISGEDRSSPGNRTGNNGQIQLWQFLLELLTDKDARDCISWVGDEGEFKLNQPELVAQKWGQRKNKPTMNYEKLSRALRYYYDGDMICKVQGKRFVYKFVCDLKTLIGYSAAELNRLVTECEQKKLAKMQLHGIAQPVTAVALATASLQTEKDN
In short: as §1

ERG = biological target: T4, ERG (Homo sapiens, UniProt P11308 1-479); conditions: protein: recombinant; tags: N-terminal GST; dsDNA, one strand shown
T4 sequence: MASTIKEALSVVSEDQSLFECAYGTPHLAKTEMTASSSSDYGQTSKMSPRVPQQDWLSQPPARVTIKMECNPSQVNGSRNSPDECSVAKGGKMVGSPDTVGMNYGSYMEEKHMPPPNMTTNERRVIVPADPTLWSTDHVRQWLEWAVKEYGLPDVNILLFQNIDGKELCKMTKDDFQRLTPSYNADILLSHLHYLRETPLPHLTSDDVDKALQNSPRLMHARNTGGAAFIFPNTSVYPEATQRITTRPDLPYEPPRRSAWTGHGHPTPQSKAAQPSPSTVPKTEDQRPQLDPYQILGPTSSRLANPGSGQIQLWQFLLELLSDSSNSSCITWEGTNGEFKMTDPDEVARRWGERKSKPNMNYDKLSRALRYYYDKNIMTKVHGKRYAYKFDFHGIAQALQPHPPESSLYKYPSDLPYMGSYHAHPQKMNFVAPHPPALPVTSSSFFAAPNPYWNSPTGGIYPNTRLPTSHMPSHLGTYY
In short: as §1

ELF1 = ELF1 (Homo sapiens, UniProt P32519 1-619); conditions: protein: recombinant; tags: N-terminal GST; dsDNA, one strand shown
Sequence of ELF1 (P32519 whole entry): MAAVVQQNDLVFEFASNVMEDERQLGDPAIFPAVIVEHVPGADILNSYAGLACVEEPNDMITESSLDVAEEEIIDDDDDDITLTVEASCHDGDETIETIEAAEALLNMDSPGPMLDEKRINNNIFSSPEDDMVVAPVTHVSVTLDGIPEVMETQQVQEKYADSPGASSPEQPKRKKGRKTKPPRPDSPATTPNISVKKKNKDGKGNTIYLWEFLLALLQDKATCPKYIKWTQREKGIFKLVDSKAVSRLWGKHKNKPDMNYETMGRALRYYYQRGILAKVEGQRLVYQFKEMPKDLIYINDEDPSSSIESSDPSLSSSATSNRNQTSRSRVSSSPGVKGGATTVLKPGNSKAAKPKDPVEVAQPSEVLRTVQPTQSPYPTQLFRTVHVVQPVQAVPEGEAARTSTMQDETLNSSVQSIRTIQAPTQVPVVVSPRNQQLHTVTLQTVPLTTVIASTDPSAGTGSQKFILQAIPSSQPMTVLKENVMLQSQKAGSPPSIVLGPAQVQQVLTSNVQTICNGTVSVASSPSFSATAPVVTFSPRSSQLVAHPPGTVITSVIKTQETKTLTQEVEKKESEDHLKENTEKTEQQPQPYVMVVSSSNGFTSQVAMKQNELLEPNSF
In short: as §1

EHF = biological target: T5, EHF (Homo sapiens, UniProt Q9NZC4 1-300); conditions: protein: recombinant; tags: N-terminal GST; dsDNA, one strand shown
T5 sequence: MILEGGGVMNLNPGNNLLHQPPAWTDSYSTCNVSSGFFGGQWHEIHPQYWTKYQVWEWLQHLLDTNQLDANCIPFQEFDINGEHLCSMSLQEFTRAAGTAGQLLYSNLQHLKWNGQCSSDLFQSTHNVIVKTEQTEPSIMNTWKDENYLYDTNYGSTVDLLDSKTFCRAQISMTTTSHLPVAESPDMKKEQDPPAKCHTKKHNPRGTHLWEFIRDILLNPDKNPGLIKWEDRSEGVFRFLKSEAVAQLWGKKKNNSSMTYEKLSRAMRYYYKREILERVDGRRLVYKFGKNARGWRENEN
In short: as §1

SPI1 = SPI1 (Homo sapiens, UniProt P17947 1-270); conditions: protein: recombinant; tags: N-terminal GST; dsDNA, one strand shown
In short: as §1

SPIB = SPIB (Homo sapiens, UniProt Q01892 1-262); conditions: protein: recombinant; tags: N-terminal GST; dsDNA, one strand shown
Sequence of SPIB (Q01892 whole entry): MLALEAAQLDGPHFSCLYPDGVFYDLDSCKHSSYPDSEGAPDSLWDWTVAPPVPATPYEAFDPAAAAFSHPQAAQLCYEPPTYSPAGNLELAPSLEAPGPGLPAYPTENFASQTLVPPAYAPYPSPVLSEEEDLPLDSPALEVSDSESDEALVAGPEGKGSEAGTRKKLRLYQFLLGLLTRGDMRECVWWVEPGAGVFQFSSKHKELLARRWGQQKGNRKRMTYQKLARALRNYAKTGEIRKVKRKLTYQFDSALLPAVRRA
In short: as §1

ELK3 = biological target: T6, ELK3 (Homo sapiens, UniProt P41970 1-407); conditions: protein: recombinant; tags: N-terminal GST; dsDNA, one strand shown
T6 sequence: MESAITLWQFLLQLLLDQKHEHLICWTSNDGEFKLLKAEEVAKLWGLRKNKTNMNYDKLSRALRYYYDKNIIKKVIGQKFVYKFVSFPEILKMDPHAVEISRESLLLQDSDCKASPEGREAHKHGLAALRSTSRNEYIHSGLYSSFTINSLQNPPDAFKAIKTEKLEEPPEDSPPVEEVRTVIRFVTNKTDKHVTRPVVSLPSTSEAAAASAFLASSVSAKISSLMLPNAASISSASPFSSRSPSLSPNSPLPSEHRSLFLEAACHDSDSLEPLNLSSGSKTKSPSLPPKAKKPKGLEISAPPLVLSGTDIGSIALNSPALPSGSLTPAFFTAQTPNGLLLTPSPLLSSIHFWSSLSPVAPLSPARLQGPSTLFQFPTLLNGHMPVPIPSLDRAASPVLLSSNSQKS
In short: as §1

FEV = biological target: T7, FEV (Homo sapiens, UniProt Q99581 1-238); conditions: protein: recombinant; tags: N-terminal GST; dsDNA, one strand shown
T7 sequence: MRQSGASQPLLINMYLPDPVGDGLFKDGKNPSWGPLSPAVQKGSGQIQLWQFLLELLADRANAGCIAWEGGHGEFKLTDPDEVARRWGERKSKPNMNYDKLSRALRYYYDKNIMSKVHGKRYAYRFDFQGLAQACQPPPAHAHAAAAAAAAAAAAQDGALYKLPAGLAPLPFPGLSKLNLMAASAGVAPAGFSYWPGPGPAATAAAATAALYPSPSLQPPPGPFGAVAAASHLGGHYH
In short: as §1

ETV5 = ETV5 (Homo sapiens, UniProt P41161 1-510); conditions: protein: recombinant; tags: N-terminal GST; dsDNA, one strand shown
Sequence of ETV5 (P41161 whole entry): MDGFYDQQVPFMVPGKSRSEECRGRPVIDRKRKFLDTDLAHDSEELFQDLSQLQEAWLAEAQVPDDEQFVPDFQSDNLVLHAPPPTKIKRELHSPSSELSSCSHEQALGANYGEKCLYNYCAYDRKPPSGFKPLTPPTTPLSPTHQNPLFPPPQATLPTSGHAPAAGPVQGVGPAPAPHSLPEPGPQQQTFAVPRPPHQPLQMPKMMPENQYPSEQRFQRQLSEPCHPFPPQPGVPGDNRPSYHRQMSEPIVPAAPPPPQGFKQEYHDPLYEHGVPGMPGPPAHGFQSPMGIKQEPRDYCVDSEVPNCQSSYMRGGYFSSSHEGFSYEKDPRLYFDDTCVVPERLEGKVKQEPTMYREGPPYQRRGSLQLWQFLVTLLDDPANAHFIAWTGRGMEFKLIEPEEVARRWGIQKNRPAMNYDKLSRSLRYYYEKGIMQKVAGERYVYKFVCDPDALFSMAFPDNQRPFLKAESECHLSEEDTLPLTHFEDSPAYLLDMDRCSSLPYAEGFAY
In short: as §1

HSF1 = HSF1 (Homo sapiens, UniProt Q00613 1-529); conditions: protein: recombinant; tags: N-terminal GST; chain copies: 3; dsDNA, one strand shown
Sequence of HSF1 (Q00613 whole entry): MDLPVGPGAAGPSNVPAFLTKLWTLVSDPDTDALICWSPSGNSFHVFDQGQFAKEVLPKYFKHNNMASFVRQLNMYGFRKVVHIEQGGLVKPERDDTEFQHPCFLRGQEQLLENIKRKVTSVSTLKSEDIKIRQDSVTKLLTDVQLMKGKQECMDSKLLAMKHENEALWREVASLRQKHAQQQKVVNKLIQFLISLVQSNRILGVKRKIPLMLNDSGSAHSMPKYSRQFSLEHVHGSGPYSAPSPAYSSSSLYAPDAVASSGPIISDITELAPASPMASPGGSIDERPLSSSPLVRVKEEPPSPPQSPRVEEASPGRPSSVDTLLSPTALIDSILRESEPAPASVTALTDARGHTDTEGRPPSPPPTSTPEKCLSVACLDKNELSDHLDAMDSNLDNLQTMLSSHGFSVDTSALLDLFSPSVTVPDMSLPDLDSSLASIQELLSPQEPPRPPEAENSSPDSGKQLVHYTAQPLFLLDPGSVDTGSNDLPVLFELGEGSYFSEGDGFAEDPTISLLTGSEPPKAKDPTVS
In short: as §1

SPIC = biological target: T8, SPIC (Homo sapiens, UniProt Q8N5J4 1-248); conditions: protein: recombinant; tags: N-terminal GST; dsDNA, one strand shown
T8 sequence: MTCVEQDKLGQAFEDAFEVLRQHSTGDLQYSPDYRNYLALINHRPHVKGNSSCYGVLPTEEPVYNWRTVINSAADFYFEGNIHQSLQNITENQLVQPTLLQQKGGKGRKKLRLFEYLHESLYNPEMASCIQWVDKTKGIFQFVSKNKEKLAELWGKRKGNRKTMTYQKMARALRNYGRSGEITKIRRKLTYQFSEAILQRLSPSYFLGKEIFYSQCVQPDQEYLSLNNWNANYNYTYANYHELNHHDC
In short: as §1

ELF4 = ELF4 (Homo sapiens, UniProt Q99607 1-663); conditions: protein: recombinant; tags: N-terminal GST; dsDNA, one strand shown
Sequence of ELF4 (Q99607 whole entry): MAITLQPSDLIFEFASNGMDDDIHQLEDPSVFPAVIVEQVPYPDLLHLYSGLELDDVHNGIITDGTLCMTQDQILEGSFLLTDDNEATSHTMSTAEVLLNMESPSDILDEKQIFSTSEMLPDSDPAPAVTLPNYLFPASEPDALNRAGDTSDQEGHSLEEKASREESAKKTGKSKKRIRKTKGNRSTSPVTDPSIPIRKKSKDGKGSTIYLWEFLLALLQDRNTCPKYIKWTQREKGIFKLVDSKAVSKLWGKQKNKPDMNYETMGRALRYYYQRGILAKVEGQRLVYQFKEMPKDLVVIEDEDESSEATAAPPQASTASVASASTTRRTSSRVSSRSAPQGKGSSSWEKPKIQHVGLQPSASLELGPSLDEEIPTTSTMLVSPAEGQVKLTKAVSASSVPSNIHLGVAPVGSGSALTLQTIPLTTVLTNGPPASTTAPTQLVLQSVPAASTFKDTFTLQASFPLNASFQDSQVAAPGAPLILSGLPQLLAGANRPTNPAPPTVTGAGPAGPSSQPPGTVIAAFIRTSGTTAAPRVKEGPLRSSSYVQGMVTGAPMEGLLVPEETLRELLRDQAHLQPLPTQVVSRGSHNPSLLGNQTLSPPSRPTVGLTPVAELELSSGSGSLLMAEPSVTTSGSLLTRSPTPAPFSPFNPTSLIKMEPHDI
In short: as §1

ELK4 = biological target: T9, ELK4 (Homo sapiens, UniProt P28324-2 1-405); conditions: protein: recombinant; tags: N-terminal GST; dsDNA, one strand shown
T9 sequence: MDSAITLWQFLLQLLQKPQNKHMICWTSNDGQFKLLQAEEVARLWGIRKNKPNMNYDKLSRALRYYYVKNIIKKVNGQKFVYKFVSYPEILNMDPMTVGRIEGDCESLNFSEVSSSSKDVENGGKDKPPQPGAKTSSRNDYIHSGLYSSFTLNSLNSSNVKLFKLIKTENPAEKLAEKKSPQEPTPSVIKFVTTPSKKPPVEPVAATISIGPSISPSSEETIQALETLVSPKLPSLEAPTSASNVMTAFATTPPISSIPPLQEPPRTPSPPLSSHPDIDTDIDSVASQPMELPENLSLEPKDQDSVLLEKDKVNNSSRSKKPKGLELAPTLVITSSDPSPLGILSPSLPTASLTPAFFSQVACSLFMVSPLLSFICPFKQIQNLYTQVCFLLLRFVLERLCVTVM
In short: as §1

ETV2 = biological target: T10, ETV2 (Homo sapiens, UniProt O00321 1-342); conditions: protein: recombinant; tags: N-terminal GST; dsDNA, one strand shown
T10 sequence: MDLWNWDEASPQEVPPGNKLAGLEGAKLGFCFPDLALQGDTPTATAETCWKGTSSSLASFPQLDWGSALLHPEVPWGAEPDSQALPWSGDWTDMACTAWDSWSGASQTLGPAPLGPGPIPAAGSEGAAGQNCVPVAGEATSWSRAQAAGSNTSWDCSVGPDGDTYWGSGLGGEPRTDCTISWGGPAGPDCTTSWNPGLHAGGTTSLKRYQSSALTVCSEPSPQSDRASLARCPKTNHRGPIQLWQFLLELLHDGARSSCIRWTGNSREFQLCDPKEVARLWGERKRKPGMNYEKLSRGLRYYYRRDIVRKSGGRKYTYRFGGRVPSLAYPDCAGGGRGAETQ
In short: as §1

ELF3 = biological target: T11, ELF3 (Homo sapiens, UniProt P78545 1-371); conditions: protein: recombinant; tags: N-terminal GST; dsDNA, one strand shown
T11 sequence: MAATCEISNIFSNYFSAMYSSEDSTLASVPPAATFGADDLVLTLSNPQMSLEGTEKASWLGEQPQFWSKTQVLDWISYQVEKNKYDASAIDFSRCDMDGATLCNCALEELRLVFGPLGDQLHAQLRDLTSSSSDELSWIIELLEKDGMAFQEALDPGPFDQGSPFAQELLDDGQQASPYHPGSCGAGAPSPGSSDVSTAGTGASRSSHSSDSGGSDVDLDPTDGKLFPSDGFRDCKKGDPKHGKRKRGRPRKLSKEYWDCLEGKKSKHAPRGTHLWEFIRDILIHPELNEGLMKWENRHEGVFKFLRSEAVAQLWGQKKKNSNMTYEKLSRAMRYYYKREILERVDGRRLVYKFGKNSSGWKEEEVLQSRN
In short: as §1

CRX = CRX (Homo sapiens, UniProt O43186 1-299); conditions: protein: recombinant; tags: N-terminal GST; dsDNA, one strand shown
Sequence of CRX (O43186 whole entry): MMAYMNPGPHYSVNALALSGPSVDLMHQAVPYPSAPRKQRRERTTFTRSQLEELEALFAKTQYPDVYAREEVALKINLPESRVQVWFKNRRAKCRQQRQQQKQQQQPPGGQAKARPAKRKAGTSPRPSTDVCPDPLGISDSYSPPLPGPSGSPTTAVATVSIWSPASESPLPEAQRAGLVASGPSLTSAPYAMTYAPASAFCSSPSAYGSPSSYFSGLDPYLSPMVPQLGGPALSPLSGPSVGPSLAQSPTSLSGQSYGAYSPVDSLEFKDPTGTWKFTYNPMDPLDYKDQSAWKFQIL
In short: as §1

ETV1 = ETV1 (Homo sapiens, UniProt P50549 1-477); conditions: protein: recombinant; tags: N-terminal GST; dsDNA, one strand shown
Sequence of ETV1 (P50549 whole entry): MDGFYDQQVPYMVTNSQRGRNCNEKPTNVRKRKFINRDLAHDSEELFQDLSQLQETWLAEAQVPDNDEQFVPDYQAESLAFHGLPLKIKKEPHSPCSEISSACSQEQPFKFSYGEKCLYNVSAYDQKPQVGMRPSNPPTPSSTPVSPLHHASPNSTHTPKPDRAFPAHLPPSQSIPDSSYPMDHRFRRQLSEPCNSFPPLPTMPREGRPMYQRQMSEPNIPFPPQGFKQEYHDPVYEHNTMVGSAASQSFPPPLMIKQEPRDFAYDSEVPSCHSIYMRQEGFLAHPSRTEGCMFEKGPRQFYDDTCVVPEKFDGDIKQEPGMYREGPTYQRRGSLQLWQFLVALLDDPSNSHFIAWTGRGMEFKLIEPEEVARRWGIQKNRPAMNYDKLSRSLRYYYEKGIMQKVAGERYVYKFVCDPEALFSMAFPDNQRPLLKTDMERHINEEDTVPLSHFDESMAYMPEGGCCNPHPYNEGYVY
In short: as §1

Sequence: GATTTC
- binding signal (FLI1): 1.77 fold enrichment (6-mer frequency, TF over GST control)
- binding signal (ELK1): 1.78 fold enrichment (6-mer frequency, TF over GST control)
- binding signal (GABPA): 1.55 fold enrichment (6-mer frequency, TF over GST control)
- binding signal (ERG): 2.15 fold enrichment (6-mer frequency, TF over GST control)
- binding signal (ELF1): 1.62 fold enrichment (6-mer frequency, TF over GST control)
- binding signal (EHF): 1.71 fold enrichment (6-mer frequency, TF over GST control)
- binding signal (SPI1): 1.67 fold enrichment (6-mer frequency, TF over GST control)
- binding signal (SPIB): 1.72 fold enrichment (6-mer frequency, TF over GST control)
- binding signal (ELK3): 1.73 fold enrichment (6-mer frequency, TF over GST control)
- binding signal (FEV): 2.86 fold enrichment (6-mer frequency, TF over GST control)
- binding signal (ETV5): 1.92 fold enrichment (6-mer frequency, TF over GST control)
- binding signal (HSF1): 1.56 fold enrichment (6-mer frequency, TF over GST control)
- binding signal (SPIC): 1.65 fold enrichment (6-mer frequency, TF over GST control)
- binding signal (ELF4): 1.7 fold enrichment (6-mer frequency, TF over GST control)
- binding signal (ELK4): 1.64 fold enrichment (6-mer frequency, TF over GST control)
- binding signal (ETV2): 1.64 fold enrichment (6-mer frequency, TF over GST control)
- binding signal (ELF3): 1.62 fold enrichment (6-mer frequency, TF over GST control)
- binding signal (CRX): 1.52 fold enrichment (6-mer frequency, TF over GST control)
- binding signal (ETV1): 1.79 fold enrichment (6-mer frequency, TF over GST control)
